Assay results from the supplement of paper PMC9334596.
Values joined by “and” are separate entries in the source; they are usually repeats but may differ in a detail not shown here. Identical values can stand only once. Whole data set: some 5,300 compounds, median “PER2::LUC luminescence relative to vehicle control” near 0.96, cut for the highest 2% near 1.3. The sample as a whole holds a higher share of the highest values than the screen did.

System: mPer2Luc MEF
Test: PER2::LUC luminescence relative to vehicle control (fold of vehicle); higher = higher PER2::LUC reporter signal
Conditions: 10 µM
Method in brief: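 Compounds from commercial libraries were added at 10 μM to 384-well plates seeded 48 h earlier with ~3000 mPer2Luc mouse embryonic fibroblasts per well. The cells were kept in DMEM with 10% FBS at 37 °C and 5% CO2. Luminescence was read with ONE-Glo 24 h and 30 h after treatment, then an alamarBlue viability assay was run. Values are PER2::LUC luminescence relative to vehicle control, as fold change.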

SMILES | PER2::LUC luminescence (time after treatment 24 h) | PER2::LUC luminescence (time after treatment 30 h)
Nn1cc(Br)c(=O)[nH]c1=O | 0.972 | 0.954
COC(=O)C1=C(C)NC(C)=C(C(=O)OCCN(C)Cc2ccccc2)C1c1cccc([N+](=O)[O-])c1 (centres undefined) | 1.07 | 0.867
CC[C@H](C)[C@@H]([C@@H](CC(=O)N1CCC[C@H]1[C@H](OC)[C@@H](C)C(=O)N[C@@H](Cc1ccccc1)c1nccs1)OC)N(C)C(=O)[C@@H](NC(=O)[C@@H](NC)C(C)C)C(C)C | 0.338 | 0.385
CCCCC/C=C\C[C@@H](O)/C=C/c1cccc(C[C@@H](O)CCCCO)n1 | 1.07 | 0.841
O=C(NCc1cccc(O)c1)c1cc2cc(F)ccc2[nH]1 | 0.948 | 0.986
COc1ccc(/C=C/C(=O)c2ccc(O)cc2O)cc1 | 1.51 | 1.56
CCN(CC)CCOc1ccc(Cc2ccccc2)cc1 | 0.811 | 0.893
C=CC(C)(C)c1cc(/C=C\C(=O)c2ccc(O)cc2)c(OC)cc1O | 0.553 | 0.862
C/C(=C\C(=O)Nc1ccccc1C(=O)O)c1ccc2ccccc2c1 | 1.53 | 1.46
CCCCC/C=C\CCC(=O)N[C@H]1[C@H](Oc2c3cc4cc2Oc2ccc(cc2Cl)[C@@H](O[C@@H]2O[C@H](CO)[C@@H](O)[C@H](O)[C@H]2NC(C)=O)[C@@H]2NC(=O)[C@H](NC(=O)[C@@H]4NC(=O)[C@H]4NC(=O)[C@@H](Cc5ccc(c(Cl)c5)O3)NC(=O)[C@H](N)c3ccc(O)c(c3)Oc3cc(O)cc4c3)c3ccc(O)c(c3)-c3c(O[C@H]4O[C@H](CO)[C@@H](O)[C@H](O)[C@@H]4O)cc(O)cc3[C@@H](C(=O)O)NC2=O)O[C@H](CO)[C@@H](O)[C@@H]1O | 0.886 | 0.953
C[C@]12CC[C@@H]3c4ccc(O)cc4CC[C@H]3[C@@H]1C[C@H](O)[C@@H]2O | 1.07 | 0.987
O=C1C[C@@H](c2ccc(O)cc2)Oc2cc(O)cc(O)c21 | 1.46 | 1.25
C[C@@H](O)[C@H]1C(=O)N2C(C(=O)O)=C(SC3CN(C4=NCCS4)C3)[C@H](C)[C@H]12 | 1.03 | 1.01
CC/C(=C(\c1ccccc1)c1ccc(OCCN(C)C)cc1)c1ccccc1 | 0.718 and 0.679 | 0.784 and 0.742
CCN(CC)CCNC(=O)COc1ccc(OC)cc1 | 1.38 | 1.49
COc1ccccc1-c1coc2cc(O)ccc2c1=O | 1.14 | 1.04
CCc1c(C(=O)NNC(=O)[C@H](O)c2cc(F)cc(F)c2)ccc(O)c1C | 1 | 0.957
NC(=O)[C@@H]1CC[C@H](c2ccc(OCc3ccccc3F)cc2)N1 | 0.937 | 1.12
O=C(Nc1ccccc1)Nc1ccccc1 | 1.57 | 1.44
O=C(Nc1ccccc1)c1ccccc1O | 1.27 | 1.08
CC1=C(/C=C/C(C)=C/C=C/C(C)=C\C(=O)O)C(C)(C)CCC1 | 1.75 and 1.62 and 1.8 | 1.89 and 1.79 and 1.52
CS(=O)(=O)c1ccc(C(=O)Nc2ccc(Cl)c(-c3ccccn3)c2)c(Cl)c1 | 1.17 | 1.14
CC(=O)N[C@H]1[C@H]([C@H](O)[C@H](O)CO)OC(O)(C(=O)O)C[C@@H]1O (some centres undefined) | 1.03 | 0.921
CCOCCOc1ccccc1C(N)=O | 0.861 | 1.09
O=C(O)c1cc(=O)c2ccccc2o1 | 0.998 and 1.05 | 0.946 and 1.14
CCC[C@@H]1C[C@@H](C(=O)N[C@@H]([C@H]2O[C@H](SC)[C@H](OP(=O)(O)O)[C@@H](O)[C@H]2O)[C@H](C)Cl)N(C)C1 | 1.07 | 1.01

SMILES | PER2::LUC luminescence (time after treatment 24 h) | PER2::LUC luminescence (time after treatment 30 h)
O=C(O)c1ccccc1 | 0.918 | 0.766
Cc1cc(Br)c(O)c2ncccc12 | 1.19 | 0.958
CCCCNc1ccc(C(=O)OCCOCCOCCOCCOCCOCCOCCOCCOCCOC)cc1 | 1.07 | 0.94
C[C@H]1CC[C@@H](C(C)(C)O)CC2=C1CC[C@@H]2C | 1.46 | 1.05
Cc1cc(C)c(/C=C2\C(=O)Nc3ccc(Cl)cc32)[nH]1 | 1.06 | 1.02
COc1cc2nccc(Oc3ccc(NC(=O)Nc4ccc(F)cc4F)c(F)c3)c2cc1OC | 0.785 | 0.689
O=c1c(-c2ccc(O)cc2)coc2cc(O[C@@H]3O[C@H](CO)[C@@H](O)[C@H](O)[C@H]3O)cc(O)c12 | 1.3 | 1.32
Cc1cccn2c(=O)c(C=C(C#N)c3nc4ccccc4s3)c(Oc3ccc(F)cc3)nc12 | 0.941 | 0.942
CC(C(=O)Nc1cc(C#N)ccc1CCCC(=O)O)c1ccc(F)c2ccccc12 (centres undefined) | 1.06 | 1.03
CNC(=O)c1cc(Oc2ccc(NC(=O)Nc3ccc(Cl)c(C(F)(F)F)c3)c(F)c2)ccn1 | 0.831 and 0.772 | 0.697 and 0.731
CC(C)=CCC[C@](C)(O)[C@H]1CC[C@]2(C)[C@@H]1CC[C@@H]1[C@@]3(C)CCC(=O)C(C)(C)[C@@H]3CC[C@]12C | 1.05 | 0.987
O=c1[nH]c(C2CCCN2)nc2c1oc1ccc(Cl)cc12 (centres undefined) | 1.22 | 1.29
NC(N)=NCCC[C@H](NC(=O)[C@@H](N)Cc1ccc(O)cc1)C(=O)O | 1.04 | 0.909
OC[C@H]1O[C@@H](O[C@@H]2OC=C[C@H]3[C@H](O)[C@@H]4O[C@]4(CO)[C@@H]23)[C@H](O)[C@@H](O)[C@@H]1O | 1.04 | 1
Cc1ccc(NC(=O)Nc2cc(-c3ccccc3-c3nn[nH]n3)ccc2N(CC(C)C)CC(C)C)cc1 | 0.966 | 0.93
CC(COc1ccc(/C=C/c2ccccc2)cc1)[N+](C)(C)C (centres undefined) | 0.936 | 1.02
OC[C@H]1O[C@@H](n2cnc3c(NC4CCCC4)ncnc32)[C@H](O)[C@@H]1O | 0.965 | 0.991
C[C@@H]1CCNC(=O)c2cc3ccc(C(=O)Nc4nc5ccccc5n4CCCN(C)C)cc3n21 | 0.548 | 0.586
CCCC[C@@H](C)/C=C(C)/C=C(\C)C(=O)NC1=C[C@@](O)(/C=C/C=C/C=C/C(=O)NC2=C(O)CCC2=O)[C@@H]2O[C@@H]2C1=O | 0.951 | 0.934
CC1(C)S[C@@H]2[C@H](NC(=O)[C@H](N)c3ccccc3)C(=O)N2[C@H]1C(=O)O | 1.04 and 0.885 | 0.911 and 0.808
CCC(=O)OCC(=O)[C@@]1(OC(=O)CC)[C@@H](C)C[C@H]2[C@@H]3CCC4=CC(=O)C=C[C@]4(C)[C@@]3(F)[C@@H](O)C[C@@]21C | 0.454 and 0.475 | 1.01 and 0.98
COc1ccc(/C=C/c2ccccc2F)cc1 | 1.2 | 1.26
Nc1ncnc2c1ncn2[C@@H]1O[C@H](COP(=O)(O)O)[C@@H](O)[C@H]1O | 1.22 and 1.13 | 1.14 and 1.05
CC1=C(/C=C/C(C)=C/C=C/C(C)=C/CO)C(C)(C)CCC1 | 1.35 and 1.26 and 1.07 | 1.26 and 1.06 and 1.11
NC1(C(=O)O)C[C@@H](C(=O)O)[C@H](C(=O)O)C1 (racemic) | 0.98 | 0.892
Cc1cc2c(cc1Cl)N(C(=O)Nc1ccc(Oc3cccnc3C)nc1)CC2 | 0.924 | 1.03
